Drawing on PubChem BioAssay (NCI), this text covers growth for 13 compounds.

This is part of a sample that, as a whole, favours compounds with a hit. Of some 83,000 tested, about 20% had one in any assay.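 Note: values are percent growth. 100 is the growth of untreated cells, values between 100 and 0 indicate rising inhibition; between -100 and 0 indicates cell death.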 Unmarked numbers belong to inactive results. Active and inactive are the calls of the source. Rule for the calls: active = growth percent below 10; inactive = the rest.

The assay concerns SF-268 CNS. Briefly: NCI-60 one-dose screen, 48 h (100 = growth as untreated, 0 = no growth, -100 = all killed). To be noted: 10 µM unless noted.
For the compound `NC(=O)n1c(=O)n(-c2cccc(C(F)(F)F)c2)c(=O)c2cc(-c3ccc(F)cc3F)ccc21`, the growth was 16.6%.

Regarding `O=C1CSC(c2cn(-c3ccccc3)nc2-c2ccc(Cl)cc2)N1c1ccccc1` (stereo not drawn), the growth was 109%.

`COc1ccc(/C=N/NC(=O)CSc2nc(-c3cnccn3)cc(-c3cccs3)c2C#N)cc1`: the growth is 83.5%.

Regarding `C#Cc1cc(OC)c(C(=O)Nc2ccc(F)cc2C(=O)Nc2cccc(S(=O)(=O)C(F)(F)F)c2)cn1`, the growth is -38.1% (active).

On to `CN1c2ccccc2Sc2cc(/C=N/Nc3ccnc4cc(Cl)ccc34)ccc21`, for which the growth was 99.4%.

On to `O=C(/C=C/c1cccc(F)c1)c1cccc(OCCCOc2cccc(C(=O)/C=C/c3cccc(F)c3)c2)c1`, for which the growth was 92.1%.

With `CN1CCN(Cc2ccc(NC(=O)c3cncc(C#Cc4cnc(N)nc4)c3)cc2C(F)(F)F)CC1`, the growth was 28.1%.

On to `O=C(CSc1nc2ccccc2c(=O)n1-c1ccc(Cl)c(Cl)c1)Nc1ccc(S(=O)(=O)Nc2ccc(Cl)nn2)cc1`, for which the growth was 100%.

As for `Cc1[nH]c(C(=O)Nc2ccc(C(N)=O)cc2N2CCOC(C)C2)c(Cl)c1Cl` (stereo not drawn), the growth is 98.8%.

Regarding `N#Cc1nc(-c2ccccc2)oc1N1CCC(C2(C(F)(F)F)N=N2)CC1`, the growth is 101%.

`C/C(=C(\c1ccc(O)cc1)c1ccc(OCCN2CCCCCC2)cc1)c1ccc(Cl)cc1`: the growth is -62.5% (active).

For `COc1ccc(C(=O)c2c(N)c(C#N)cn2-c2ccc(Cl)cc2Cl)cc1`, the growth is 100%.

As for `C#C[C@]1(O)CC[C@H]2[C@@H]3CC=C4c5sc(Nc6cccc(F)c6)nc5CC[C@]4(C)[C@H]3CC[C@@]21C`, the growth was 37.1%.
